This passage reports growth results from PubChem BioAssay (NCI).

Test systems include SK-MEL-2 melanoma; SN12C renal; UO-31 renal; TK-10 renal; ACHN renal; CAKI-1 renal; A498 renal; CCRF-CEM leukemia; MOLT-4 leukemia; SR leukemia; RPMI-8226 leukemia; OVCAR-8 ovarian; OVCAR-5 ovarian; OVCAR-4 ovarian; SK-OV-3 ovarian; OVCAR-3 ovarian; HS 578T breast; NCI/ADR-RES ovarian; IGROV1 ovarian.
Holding throughout (assay): NCI-60 one-dose screen, 48 h (100 = growth as untreated, 0 = no growth, -100 = all killed)
Conditions in all cases: 10 µM unless noted

About 83,000 compounds went through this panel and 20% of them were active in at least one assay; those are over-represented in the sample as a whole.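 Cells were grown in 96-well plates and exposed to the test compound at a single concentration for 48 hours; results are reported as percent growth, with values below 10 considered active.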 A number with no mark means an inactive call. Activity calls are given as the source filed them.

As to `CC(=O)O[C@H]1[C@@H]2OC(=O)C(CSc3ccccc3)[C@@H]2C[C@H]2O[C@]2(C)CC/C=C(\C)CCC[C@@H]1C` (stereo not given in full), the growth in the assay with SK-MEL-2 melanoma was 35.6%; in the assay on SN12C renal, 31.6%; in the assay with UO-31 renal, 11.7%; with TK-10 renal it was -5.98% (active); in the assay on ACHN renal it was 33.5%; with CAKI-1 renal, 2.92% (active). Besides, the growth in the assay with A498 renal was 116%; in the assay on CCRF-CEM leukemia it was 52.4%; in the assay with MOLT-4 leukemia it was 22.7%; with SR leukemia, 58.2%; in the assay on RPMI-8226 leukemia it was 51.6%; in the assay on OVCAR-8 ovarian, 28.7%. Also, the growth was 83.6% with OVCAR-5 ovarian; 34.3% in the assay with OVCAR-4 ovarian; 103% in the assay with SK-OV-3 ovarian; -9.73% (active) in the assay on OVCAR-3 ovarian; 69.6% with HS 578T breast; 29.6% in the assay on NCI/ADR-RES ovarian.
Regarding `COc1cc(-c2nc3ccccc3[nH]2)ccc1OCc1nnc(-c2ccc(CC(C)C)cc2)o1`, the growth with SK-MEL-2 melanoma was 101%; with SN12C renal, 89.9%; in the assay on UO-31 renal it was 64.9%; in the assay with TK-10 renal it was 115%; in the assay on ACHN renal, 101%; in the assay on CAKI-1 renal it was 96.3%. Besides, the growth is 64% in the assay with A498 renal; 84.9% in the assay with CCRF-CEM leukemia; 78.8% in the assay on MOLT-4 leukemia; 80.2% in the assay with SR leukemia; 83% with RPMI-8226 leukemia; 92.2% with OVCAR-8 ovarian. The growth was 114% in the assay with OVCAR-5 ovarian; 90.9% with OVCAR-4 ovarian; 99.1% with SK-OV-3 ovarian; 92.3% with IGROV1 ovarian; 95.2% in the assay with OVCAR-3 ovarian; 87.4% in the assay on HS 578T breast. In addition, the growth with NCI/ADR-RES ovarian is 89.8%.
Take `COc1cc2nc(N3CCCC3)nc(NCCc3ccccc3)c2cc1OC`: the growth in the assay with SK-MEL-2 melanoma was 103%; in the assay with SN12C renal it was 75.9%; in the assay on UO-31 renal it was 69.2%; in the assay with TK-10 renal it was 98.3%; in the assay with ACHN renal it was 85.7%; in the assay on CAKI-1 renal, 80.5%. Further, the growth was 83.1% in the assay on A498 renal; 0.115% (active) in the assay on CCRF-CEM leukemia; -2.23% (active) in the assay with MOLT-4 leukemia; -21.8% (active) in the assay on RPMI-8226 leukemia; 65.6% in the assay on OVCAR-8 ovarian; 39.5% with OVCAR-5 ovarian. In addition, the growth in the assay with OVCAR-4 ovarian was -2.44% (active); in the assay with SK-OV-3 ovarian it was 84.7%; with IGROV1 ovarian it was 70.3%; in the assay on OVCAR-3 ovarian, 82.5%; with HS 578T breast, 98.4%; in the assay on NCI/ADR-RES ovarian it was 61.8%.
As for `CCOc1cc2c(cc1OCC)C(c1cc(OC)c(O)cc1Cl)NCC2` (stereo not given), the growth is 113% in the assay on SK-MEL-2 melanoma; 96.7% with SN12C renal; 70.1% with UO-31 renal; 88.2% in the assay on TK-10 renal; 94.6% in the assay with ACHN renal; 115% in the assay with CAKI-1 renal. The growth was 93.7% in the assay with A498 renal; 108% in the assay with CCRF-CEM leukemia; 112% with MOLT-4 leukemia; 98.7% with SR leukemia; 94% in the assay on RPMI-8226 leukemia; 90.8% in the assay on OVCAR-8 ovarian. The growth is 85.9% with OVCAR-5 ovarian; 89.2% in the assay on OVCAR-4 ovarian; 103% in the assay on SK-OV-3 ovarian; 90.5% in the assay on IGROV1 ovarian; 98.6% in the assay on OVCAR-3 ovarian; 106% in the assay on HS 578T breast.
Regarding `COc1ccc(Nc2cc(C)nc(N3CCN(c4ccnc5cc(Cl)ccc45)CC3)n2)cc1`, the growth with SK-MEL-2 melanoma is 48%; with SN12C renal it was 40.9%; in the assay on UO-31 renal, -0.534% (active); in the assay with TK-10 renal it was 46.8%; with ACHN renal, 41.5%; in the assay on CAKI-1 renal, 35.1%. Moreover, the growth was -1.56% (active) in the assay with A498 renal; 16% in the assay with CCRF-CEM leukemia; 11.1% with MOLT-4 leukemia; -4.15% (active) in the assay with SR leukemia; 16.2% in the assay on RPMI-8226 leukemia; 53.6% in the assay on OVCAR-8 ovarian. Also, the growth in the assay with OVCAR-5 ovarian is 73.4%; in the assay with OVCAR-4 ovarian, 36.6%; with SK-OV-3 ovarian, 51%; with IGROV1 ovarian, -11% (active); with OVCAR-3 ovarian, 6.63% (active); with HS 578T breast, 71.1%.
For `CN(C)CCCNc1c2ccccc2nc2ccccc12`, the growth with SK-MEL-2 melanoma was 99.9%; in the assay on SN12C renal, 95.8%; with UO-31 renal it was 103%; in the assay with TK-10 renal, 81.6%; in the assay on ACHN renal, 100%; in the assay on CAKI-1 renal, 106%. Also, the growth in the assay on A498 renal was 102%; in the assay with CCRF-CEM leukemia, 86.9%; in the assay on MOLT-4 leukemia, 83.3%; in the assay on RPMI-8226 leukemia, 100%; in the assay on OVCAR-8 ovarian it was 92%; with OVCAR-5 ovarian, 97.9%. Besides, the growth in the assay on OVCAR-4 ovarian is 87.4%; in the assay on SK-OV-3 ovarian, 95.8%; in the assay with IGROV1 ovarian, 97.5%; in the assay on OVCAR-3 ovarian, 103%; with HS 578T breast it was 75.7%.
With `COC[C@H](C)n1c(C2CCOCC2)nc2cnc3cc(-c4c(C)noc4C)c(OC)cc3c21`, the growth in the assay on SK-MEL-2 melanoma was 76.6%; in the assay with SN12C renal, 76.1%; in the assay on UO-31 renal, 19.5%; with TK-10 renal it was 29.4%; with ACHN renal it was 43.7%; with CAKI-1 renal, 16.2%. For the same molecule, the growth with A498 renal is 5.12% (active); with CCRF-CEM leukemia, 61.4%; in the assay with MOLT-4 leukemia, 42.2%; in the assay with SR leukemia it was 33.5%; in the assay with RPMI-8226 leukemia, 24%; with OVCAR-8 ovarian, 49.6%. Further, the growth is 79.9% in the assay on OVCAR-5 ovarian; 54.7% with OVCAR-4 ovarian; 7.03% (active) with SK-OV-3 ovarian; 66.5% in the assay on IGROV1 ovarian; 49.8% in the assay on OVCAR-3 ovarian; 12.6% in the assay on HS 578T breast. Also, the growth with NCI/ADR-RES ovarian is 54.2%.
As for `O=C(CCCCC(=O)N/N=C\c1ccccc1O)N/N=C\c1ccccc1O`, the growth in the assay on SK-MEL-2 melanoma is 75.6%; in the assay on SN12C renal, 47.4%; in the assay with UO-31 renal, 19.3%; with TK-10 renal it was 40.5%; with ACHN renal it was 13.2%; in the assay with CAKI-1 renal, 14.7%. Further, the growth is 18.1% in the assay on CCRF-CEM leukemia; 14.6% in the assay on MOLT-4 leukemia; 19.7% in the assay with SR leukemia; 50.2% with RPMI-8226 leukemia; 41.7% with OVCAR-8 ovarian; 59% with OVCAR-5 ovarian. The growth in the assay with OVCAR-4 ovarian is 70.3%; with SK-OV-3 ovarian, 40.3%; in the assay on IGROV1 ovarian it was 27.2%; in the assay with HS 578T breast it was 71%; in the assay on NCI/ADR-RES ovarian it was 41.6%.
For `CN1CCN(c2ccc(Nc3c4ccccc4nc4ccccc34)cc2)CC1`, the growth in the assay on SK-MEL-2 melanoma is 106%; in the assay with SN12C renal it was 102%; in the assay with UO-31 renal it was 97.5%; in the assay on TK-10 renal, 102%; in the assay with ACHN renal, 102%; with CAKI-1 renal, 107%. Further, the growth with A498 renal was 112%; with CCRF-CEM leukemia, 105%; in the assay with MOLT-4 leukemia, 97.5%; with SR leukemia it was 103%; with RPMI-8226 leukemia it was 121%; in the assay on OVCAR-8 ovarian it was 100%. Also, the growth was 102% in the assay with OVCAR-5 ovarian; 103% with OVCAR-4 ovarian; 112% with SK-OV-3 ovarian; 111% in the assay with IGROV1 ovarian; 110% in the assay with OVCAR-3 ovarian; 117% with HS 578T breast.
For the molecule `O=C1/C(=C(/c2ccccc2)N2CCOCC2)Cc2ccccc21`, the growth was 90.4% in the assay on SK-MEL-2 melanoma; -42.6% (active) with SN12C renal; -47.8% (active) with UO-31 renal; -16.7% (active) with TK-10 renal; -39.6% (active) in the assay with ACHN renal; -43.5% (active) in the assay with CAKI-1 renal. Moreover, the growth with A498 renal is 51.4%; in the assay with CCRF-CEM leukemia, 22.6%; with MOLT-4 leukemia it was 22.7%; in the assay with SR leukemia, 26.6%; in the assay with RPMI-8226 leukemia, 16.5%; in the assay on OVCAR-8 ovarian, 20.4%. Moreover, the growth with OVCAR-5 ovarian was 34.4%; in the assay with OVCAR-4 ovarian, 31.7%; in the assay on SK-OV-3 ovarian, 93.6%; in the assay with IGROV1 ovarian, 14%; in the assay with OVCAR-3 ovarian, -60.7% (active); with HS 578T breast, 5.18% (active). In the assay on NCI/ADR-RES ovarian, the growth is -33.1% (active).
Regarding `CCc1nnc(CNc2ccc(Cl)cc2)o1`, the growth was 90.6% with SK-MEL-2 melanoma; 95.8% with SN12C renal; 73.7% in the assay on UO-31 renal; 114% in the assay on TK-10 renal; 86.8% in the assay on ACHN renal; 89.9% with CAKI-1 renal. Moreover, the growth is 106% in the assay with A498 renal; 114% in the assay with CCRF-CEM leukemia; 89.7% with MOLT-4 leukemia; 88.6% in the assay on SR leukemia; 103% in the assay with RPMI-8226 leukemia; 109% in the assay with OVCAR-8 ovarian. The growth in the assay with OVCAR-5 ovarian was 95.6%; in the assay on OVCAR-4 ovarian, 99.2%; in the assay on SK-OV-3 ovarian, 88.5%; in the assay on IGROV1 ovarian it was 105%; with OVCAR-3 ovarian it was 99.9%; in the assay on HS 578T breast, 102%. Besides, the growth with NCI/ADR-RES ovarian was 97.8%.
